Compound activity from PubChem.
This is one part of a sample in which hits are shown more often than they occur.
RE007 growth inh = less growth of the S. pombe RE007 Vpr strain; S. pombe RE007 Vpr strain, BacTiter-Glo ATP luminescence, 24 h; 360,000 compounds, 0.21% hits; AID 651644; Potency, µM (titrated, usually from 92.2 µM), for inactives: at the top dose activity change, negative = less growth, usual class: inhibitors; active = well fitted falling curve with a large enough effect; inconclusive = small, poorly fitted or top-dose-only effect; inactive = no such curve, though single readings can be large or run the other way; also: potency is read from the fitted curve at half-maximal effect; % is scaled to controls: 0 for no effect and ±100 for the full control effect; nearly all actives have a fitted effect of over 50% in size
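Fission yeast strain RE007, carrying one chromosomally integrated HIV-1 vpr copy, was seeded at OD 0.01 in PMG+AL medium with 23 nL pinned compound. After 24 h at 30 °C and 99% humidity, viability was read by BacTiter-Glo luminescence.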
Giardia FBPA inh = inhibitors of Giardia lamblia fructose-1,6-bisphosphate aldolase | purified Giardia FBPA | Potency, µM (series often up to 59.6 µM), for inactives: top-dose activity, negative = inhibition, hits mostly inhibitors | 290,000 compounds, 0.71% hits | AID 2451; also: potency is read from the fitted curve at half-maximal effect; % is scaled to controls: 0 for no effect and ±100 for the full control effect; nearly all actives have a fitted effect of over 55% in size
Target sequence (A8B2U2 whole entry, looked up): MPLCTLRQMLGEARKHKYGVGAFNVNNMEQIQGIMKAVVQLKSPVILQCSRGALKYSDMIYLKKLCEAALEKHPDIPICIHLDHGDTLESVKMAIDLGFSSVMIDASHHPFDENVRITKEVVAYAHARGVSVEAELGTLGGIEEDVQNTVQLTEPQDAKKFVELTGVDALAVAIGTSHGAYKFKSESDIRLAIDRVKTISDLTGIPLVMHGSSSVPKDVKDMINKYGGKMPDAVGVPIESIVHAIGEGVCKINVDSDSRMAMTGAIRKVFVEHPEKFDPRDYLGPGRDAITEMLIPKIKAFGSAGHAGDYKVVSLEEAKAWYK
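Giardia FBPA (40 nM reagent) was preincubated 10 min at RT with compound (up to 57.5 uM final), then substrate plus GAPDH/TPI/NAD/arsenate coupling system with diaphorase/resazurin was added; resorufin fluorescence (525/598 nm) was read after 20 min.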
CHX counter = affects cycloheximide protein synthesis inhibition readout, counter-screen; cell reporter, cycloheximide protein synthesis inhibition counterscreen; max response, %; 300,000 compounds, 12% hits; in the data active = max response mostly above about 13%, no sharp cut-off; inactive = mostly below about 14%; also: read at 38.3 µM for the half of the compounds with a filed dose; 0% is about no effect
TbPYK inhibitor = inhibitors of Trypanosoma brucei pyruvate kinase. Q57TT1. TbPYK enzyme, Kinase-Glo Plus ATP luminescence, 45 min. Potency, µM (series often up to 76.8 µM), inactives show at the highest dose activity, negative = inhibition, hits mostly inhibitors. 410,000 compounds, 0.12% hits. AID 624173; also: potency is read from the fitted curve at half-maximal effect; % is scaled to controls: 0 for no effect and ±100 for the full control effect; nearly all actives have a fitted effect of over 50% in size
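TbPYK + substrate in 50 mM TEA pH 7.2, 100 mM KCl, 10 mM MgCl2, 0.05% BSA, 0.01% Tween-20; cpd pinned; ADP 130 uM final; 45 min RT; Kinase-Glo Plus 10 min; luminescence endpoint.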
Shiga toxin inh = Shiga toxin inhibition | Vero cells, Shiga toxin protein synthesis inhibition reporter | inhibition, % at 38.7 µM | 290,000 compounds, 9.2% hits; in the data active = inhibition mostly above about 28%, no sharp cut-off; inactive = mostly below about 43%; also: 0% is about no effect
LmPK inhibitor = inhibitors of Leishmania mexicana pyruvate kinase; 290,000 compounds, 0.37% hits; purified LmPK, Kinase-Glo ATP luminescence, 1 h; Potency, µM (titrated, usually from 57.5 µM), without a hit: at the highest dose activity change, negative = inhibition, hits mostly inhibitors; also: potency is read from the fitted curve at half-maximal effect; % is scaled to controls: 0 for no effect and ±100 for the full control effect
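Pyruvate kinase activity monitored as ATP production (luciferase luminescence). Conditions: 0.1 nM enzyme, 0.5 mM PEP, 0.1 mM ADP, 1 h, RT; normalized against uninhibited and no-enzyme wells.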
Numbers without * were called inactive; ? = inconclusive; . = no result shown. Unless noted, calls follow the shape of the dose curve; as a rule, active = well fitted curve in the direction sought with a large enough effect; inconclusive = small, poorly fitted or top-dose-only effect, or another doubt; inactive = no such curve, though single readings can be large; an effect the other way counts as inactive or inconclusive.

SMILES	RE007 growth inh	Giardia FBPA inh	CHX counter	TbPYK inhibitor	Shiga toxin inh	LmPK inhibitor
Cc1ccc(Cn2c(SCC(=O)NCc3ccccc3Cl)nc3ccsc3c2=O)cc1	.	.	.	4%	.	.
CCC/C(=N\NC(=O)C1CC1)c1ccccc1	8%	.	.	-1%	.	.
O=C(CC1N=C2c3ccccc3N=C(SCc3ccc(Cl)cc3)N2C1=O)NCc1ccco1 (configuration not stated)	-10%	-5%	20*	1%	24	4%
Cc1cccc(N(O)C(=O)Nc2cccc(Cl)c2)c1	-14%	0%	37*	-2%	56*	1%
N#Cc1nc(-c2ccc(Cl)cc2)oc1NCC1CCCO1 (configuration not stated)	9%	-5%	21*	2%	108*	0%
O=c1c(-c2ccc3c(c2)OCCO3)coc2cc(OC3OC(CO)C(O)C(O)C3O)ccc12 (configuration not stated)	-1%	0%	40*	4%	54*	-7%
Nc1cc(=O)[nH]c(SCc2csc(-c3ccccc3)n2)n1	6%	3%	8	-3%	42	-2%
CC(C)Nc1ncnc2c1cnn2-c1ccc(Cl)cc1	?	-16%	21*	-3%	31*	5%
Cc1ccsc1/C=N/NC(=O)c1ccccn1	?	1%	62*	-21%	47*	?
COC(=O)C(C(=O)OC)[C@@H]1O[C@@]23COC=C[C@]2(C)[C@H]3c2ccccc21	.	0%	.	.	.	.
O=C(Nc1nnc(S(=O)(=O)N2CCOCC2)s1)c1ccccc1F	-21%	.	17*	1%	15	-4%
Cc1ccc(/C=N/n2c(-c3cccs3)n[nH]c2=S)cc1	-3%	1%	-2	?	-18	-15%
Cc1ccc(S(=O)(=O)N2CCC3(CC2)OCCN3S(=O)(=O)c2c(C)cc(C)cc2C)cc1	0%	.	.	3%	.	.
O=C(NCc1ccco1)c1cc(=O)c2ccccc2o1	4%	-2%	-2	4%	15	6%
CCOc1cccc2sc(=NC(=O)CCS(=O)(=O)c3ccccc3)n(CC)c12	-15%	1%	-2	-4%	-3	2%
COC(=O)[C@@]1(Cc2ccc(F)cc2)[C@H]2c3cc(C(=O)N4CCCC4)n(CCc4ccc(OC)c(Br)c4)c3C[C@H]2CN1C(=O)c1ccccc1	2%	-8%	.	2%	.	.
O=C(O)COn1c(-c2ccccc2)nc2ccc(Cl)cc21	1%	-17%	22*	-1%	40	-8%
C#C[C@@]1(OC(C)=O)CC[C@H]2[C@@H]3CCC4=CC(=O)CC[C@@H]4[C@H]3CC[C@@]21C	.	.	.	7%	.	.
CCCCCCCCCCCCC(=O)N1CCCC[C@H]1CNC(=O)[C@@H](N)CCCCN	.	9%	.	.	.	.
Cc1ccc(/C=C(\C#N)C(=O)Nc2c(C)cccc2C)s1	0%	0%	-1	-12%	-19	7%
CSc1ccc(/C=N/N2CCN(c3ccccc3)CC2)cc1	8%	4%	-1	6%	17	-7%
CCN(Cc1ccccc1)c1ncnc2c1cnn2-c1ccc(F)cc1	.	.	.	0%	.	.
O=C1CC(N2CCSCC2)C(=O)N1c1ccc(Br)cc1 (configuration not stated)	?	2%	-2	-5%	17	6%
COc1ccc(CNc2ccc(-c3ccc(OC)cc3)nn2)cc1	9%	14%	19*	-11%	40*	3%
O=C1C=CC(=O)N1c1ccc2c(c1)Cc1cc(F)ccc1-2	2.8µM*	.	.	?	.	.
SMILES	RE007 growth inh	Giardia FBPA inh	CHX counter	TbPYK inhibitor	Shiga toxin inh	LmPK inhibitor
Cc1ccc([C@H]2C[C@@H](n3cc(C4CC4)nn3)[C@H](O)CN2C(=O)C2CCCCC2)cc1	8%	.	.	-1%	.	.
O=C(NCc1cccnc1)OC1CC2CC1[C@H]1CCCCN1C2=O (some centres not stated)	-3%	.	.	3%	.	.
Cc1cccc(Nc2nc(N)nc(-c3oc4ccccc4c3C)n2)c1	-19%	-6%	53*	-3%	89*	3%
Fc1ccc(CSc2nnc(-c3ccccn3)o2)cc1	-16%	-18%	28*	6%	41*	0%
CC(C)N(Cc1nccn1C)C(=O)CCc1nnc(CCCc2ccccc2)o1	-1%	-11%	56*	7%	59*	0%
O=C(CSCC(=O)c1ccccc1)Nc1ccccc1Cl	3%	0%	13	-2%	7	-1%
